Results as given in PubChem BioAssay.
Active and inactive are the calls of the source.

Key:
Albumin (Bos taurus) = Albumin (Bos taurus) (UniProt P02769); test: bovine serum albumin binders on microarray, profiling panel, artefact control for SMM control protein annotation, biochemical, small-molecule microarray, Alexa647 label, 635/667 nm fluorescence (AID 1118); details: BSA-A647 binding, fluorescence 635 nm, higher = more signal;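 note: score merges 667 nm emission intensity and signal-to-noise per printed compound spot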
Albumin (Bos taurus), sequence (P02769 whole entry, looked up): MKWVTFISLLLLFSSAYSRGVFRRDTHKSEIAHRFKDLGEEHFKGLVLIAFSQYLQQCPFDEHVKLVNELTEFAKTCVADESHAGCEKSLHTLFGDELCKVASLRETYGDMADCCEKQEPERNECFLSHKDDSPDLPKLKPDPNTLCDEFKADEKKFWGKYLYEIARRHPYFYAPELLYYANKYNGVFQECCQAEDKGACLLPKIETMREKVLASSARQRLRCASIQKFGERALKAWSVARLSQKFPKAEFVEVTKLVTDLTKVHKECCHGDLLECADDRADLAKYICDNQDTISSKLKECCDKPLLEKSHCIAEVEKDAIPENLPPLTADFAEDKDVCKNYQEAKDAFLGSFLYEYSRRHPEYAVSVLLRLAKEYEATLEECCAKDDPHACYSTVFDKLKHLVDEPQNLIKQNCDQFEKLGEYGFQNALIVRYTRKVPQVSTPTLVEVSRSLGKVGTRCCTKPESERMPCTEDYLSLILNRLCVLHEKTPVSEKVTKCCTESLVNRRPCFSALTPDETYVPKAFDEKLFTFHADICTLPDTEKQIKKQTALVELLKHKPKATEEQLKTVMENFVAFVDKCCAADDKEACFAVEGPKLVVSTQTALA

[1] = small-molecule microarray binders of probe aXIP, primary screen, biochemical, NeuroSMM set, 635/667 nm fluorescence (AID 1119); details: higher = more signal, called active from +8 up or from −8 down;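 note: probe is the protein aXip251-270 applied at 1 µg/mL to compound-printed slides; binding of probe to printed compounds measured as 667 nm fluorescence plus signal to noise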
[2] = small-molecule binders of probe aNOTCH3, primary screen, biochemical, small-molecule microarray, 635/667 nm fluorescence (AID 1120); details: higher = more signal;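 note: probe is a biotin-tagged antibody raised against NOTCH3 rather than NOTCH3 protein; score merges spot fluorescence near 667 nm with spot signal to noise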
[3] = small-molecule binders of probe aNOTCH2, primary screen, biochemical, small-molecule microarray, 635/667 nm fluorescence (AID 1121); details: higher = more signal;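 note: score merges feature fluorescence read at 667 nm with its signal to noise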
[4] = molecular target: Carbonic anhydrase 2 (Homo sapiens) (UniProt P00918); test: CAII small-molecule binders, profiling panel, biochemical, small-molecule microarray, Alexa647-labelled CAII (AID 1122); details: CAII-A647 binding fluorescence, higher = more signal
[5] = COS7 lysate on small-molecule microarray, probe aHis, 635 nm (AID 1123); details: COS7 cell lysate, fluorescence, higher = more signal;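 note: z-score combines 667nm fluorescence intensity with signal-to-noise per printed compound spot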
[6] = compound binding in COS7 lysate, probe aLAP1, primary screen, cell lysate, small-molecule microarray (AID 1124); details: probe aLAP1, fluorescence, higher = more signal;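 note: lysate comes from COS7 cells expressing LAP1 and is applied at 0.3 µg/mL; score merges spot fluorescence near 667 nm with signal-to-noise over triplicate slides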
Sam68 (KHDRBS1) = test: Sam68 small-molecule binders, primary screen, biochemical, small-molecule microarray, 635 nm fluorescence (AID 1125); details: small-molecule microarray binding, higher = more signal;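 note: score merges 667 nm channel intensity with signal to noise over triplicate slides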
[7] = system: Chordin-like protein 2 (CHRDL2); test: CHRDL2 small-molecule binders, primary screen, biochemical, small-molecule microarray, 635 nm fluorescence (AID 1126); details: small-molecule microarray binding, fluorescence 635 nm; higher = more signal;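 note: printed compound slides probed with Chrdl2 protein at 4 µg/mL for 1 h at 4 C; score merges 667 nm emission intensity with signal to noise over three replicate slides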
[8] = molecular target: Concanavalin-A (Canavalia ensiformis) (UniProt P02866); test: ConA small-molecule binders, primary screen, artefact control for SMM control protein annotation, biochemical, small-molecule microarray, Alexa647 label, 635 nm (AID 1127); details: ConA-A647 binding fluorescence, higher = more signal;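 note: z combines 667 nm emission intensity with signal-to-noise across three replicate slides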
Concanavalin-A (Canavalia ensiformis), sequence (P02866 whole entry, looked up): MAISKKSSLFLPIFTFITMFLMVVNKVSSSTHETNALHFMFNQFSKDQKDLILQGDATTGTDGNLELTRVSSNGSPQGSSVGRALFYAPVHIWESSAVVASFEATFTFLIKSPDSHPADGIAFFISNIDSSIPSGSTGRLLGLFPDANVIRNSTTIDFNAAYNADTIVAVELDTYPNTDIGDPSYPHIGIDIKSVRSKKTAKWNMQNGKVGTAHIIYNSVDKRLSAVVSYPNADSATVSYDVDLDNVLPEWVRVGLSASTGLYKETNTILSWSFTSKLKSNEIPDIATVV

[9] = anti-His antibody binders, primary screen, artefact control for SMM control protein annotation, biochemical, small-molecule microarray, 635 nm fluorescence (AID 1128); details: anti-His Alexa647 antibody binding, higher = more signal;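 note: score merges feature fluorescence with signal-to-noise for each printed compound spot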
[10] = system: Human papillomavirus type 1a E7 protein (residues 1-88); test: HPV1a E7 small-molecule binders, primary screen, biochemical, small-molecule microarray, residues 1-88, 635 nm (AID 1129); details: small-molecule microarray binding, fluorescence 635 nm; higher = more signal
[11] = molecular target: Focal adhesion kinase 1 (Homo sapiens) (UniProt Q05397); test: small-molecule microarray binders of FAK, primary screen, biochemical, 635/667 nm fluorescence, BSA, DTT (AID 1130); details: PTK2 binding, 635 nm fluorescence, higher = more signal;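 note: composite of spot emission at 667 nm and signal to noise over triplicate slides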
Focal adhesion kinase 1 (Homo sapiens), sequence (Q05397 whole entry, looked up): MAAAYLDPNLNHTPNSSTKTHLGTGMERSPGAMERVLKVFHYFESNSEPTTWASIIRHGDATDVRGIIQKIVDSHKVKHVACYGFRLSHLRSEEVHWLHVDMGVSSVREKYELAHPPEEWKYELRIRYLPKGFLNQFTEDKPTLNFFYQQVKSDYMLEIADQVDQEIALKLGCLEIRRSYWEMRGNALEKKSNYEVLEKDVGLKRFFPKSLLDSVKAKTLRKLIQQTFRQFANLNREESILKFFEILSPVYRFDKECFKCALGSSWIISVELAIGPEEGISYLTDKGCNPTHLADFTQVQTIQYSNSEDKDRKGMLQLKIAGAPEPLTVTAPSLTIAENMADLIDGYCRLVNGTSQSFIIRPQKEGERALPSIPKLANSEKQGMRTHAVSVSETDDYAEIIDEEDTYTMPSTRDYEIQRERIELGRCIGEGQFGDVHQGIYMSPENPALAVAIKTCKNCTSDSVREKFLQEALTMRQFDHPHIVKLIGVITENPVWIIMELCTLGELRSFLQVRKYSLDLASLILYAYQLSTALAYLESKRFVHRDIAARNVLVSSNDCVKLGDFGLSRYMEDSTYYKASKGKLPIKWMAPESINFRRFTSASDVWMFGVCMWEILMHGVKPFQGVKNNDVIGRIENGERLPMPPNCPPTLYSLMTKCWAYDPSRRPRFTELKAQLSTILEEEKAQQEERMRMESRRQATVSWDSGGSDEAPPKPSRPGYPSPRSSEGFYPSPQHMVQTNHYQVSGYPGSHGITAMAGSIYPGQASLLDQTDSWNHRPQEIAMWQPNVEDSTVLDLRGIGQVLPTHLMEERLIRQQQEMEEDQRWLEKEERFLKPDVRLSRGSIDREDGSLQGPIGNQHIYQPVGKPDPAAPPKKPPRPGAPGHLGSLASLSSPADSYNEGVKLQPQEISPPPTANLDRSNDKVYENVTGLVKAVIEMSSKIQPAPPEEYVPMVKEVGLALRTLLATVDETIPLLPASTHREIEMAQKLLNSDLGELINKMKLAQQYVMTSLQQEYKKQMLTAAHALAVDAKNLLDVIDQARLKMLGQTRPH

[12] = system: Fibrinogen (Alexa647-labelled); test: fibrinogen binders on compound microarrays, profiling panel, artefact control for SMM control-protein annotation, biochemical, small-molecule microarray, 635/667 nm fluorescence (AID 1131); details: fibrinogen-A647 binding fluorescence, higher = more signal;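 note: z-score merges 667 nm fluorescence with per-spot signal-to-noise over triplicate slides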
[13] = molecular target: Follistatin (Homo sapiens) (UniProt P19883); test: follistatin binders on small-molecule microarrays, primary screen, biochemical, small-molecule microarray, 635/667 nm fluorescence (AID 1132); details: FST binding, 635 nm fluorescence, higher = more signal
Follistatin (Homo sapiens), sequence (P19883 whole entry, looked up): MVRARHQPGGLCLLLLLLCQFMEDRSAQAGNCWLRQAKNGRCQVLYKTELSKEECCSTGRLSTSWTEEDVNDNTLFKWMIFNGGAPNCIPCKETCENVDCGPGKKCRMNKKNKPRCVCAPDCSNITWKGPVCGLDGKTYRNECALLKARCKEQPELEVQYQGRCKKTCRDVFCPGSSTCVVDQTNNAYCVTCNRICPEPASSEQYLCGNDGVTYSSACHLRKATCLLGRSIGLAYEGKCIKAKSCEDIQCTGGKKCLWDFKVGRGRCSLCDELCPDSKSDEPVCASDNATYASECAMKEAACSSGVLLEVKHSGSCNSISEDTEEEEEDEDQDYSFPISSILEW

[14] = molecular target: Fibroblast growth factor 2 (Homo sapiens) (UniProt P09038); test: FGF2 binders on small-molecule microarrays, primary screen, biochemical, small-molecule microarray, 635/667 nm fluorescence (AID 1133); details: small-molecule microarray binding, FGF2, fluorescence 635/667; higher = more signal
Fibroblast growth factor 2 (Homo sapiens), sequence (P09038 whole entry, looked up): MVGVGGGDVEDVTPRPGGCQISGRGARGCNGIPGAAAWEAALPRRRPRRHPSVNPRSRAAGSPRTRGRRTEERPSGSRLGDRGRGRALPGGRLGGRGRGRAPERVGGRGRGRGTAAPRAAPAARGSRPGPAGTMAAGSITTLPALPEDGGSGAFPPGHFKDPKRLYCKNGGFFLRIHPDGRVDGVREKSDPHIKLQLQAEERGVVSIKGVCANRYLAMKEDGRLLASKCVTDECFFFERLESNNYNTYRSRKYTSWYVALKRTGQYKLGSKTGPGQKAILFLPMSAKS

[15] = mitochondrial membrane potential change in A549 cells, profiling panel, cell-based, JC-1 fluorescence, basal, 24 h, 100 nL (AID 1138); details: higher = more signal;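 note: A549 lung adenocarcinoma cells under basal conditions with no added stimulus; test concentration not given here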
Lefty1 = Lefty1 binders on small-molecule microarrays, primary screen, biochemical, small-molecule microarray, 635/667 nm fluorescence (AID 1139); details: small-molecule microarray binding, fluorescence 635/667; higher = more signal
[16] = system: wheat germ agglutinin (Triticum aestivum), Alexa647-labelled; test: wheat germ agglutinin binders on compound microarrays, profiling panel, artefact control for SMM control-protein annotation, biochemical, small-molecule microarray, 635/667 nm fluorescence (AID 1140); details: WGA-A647 binding, 635 nm fluorescence, higher = more signal;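 note: score merges 667 nm feature emission with signal to noise over triplicate slides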
[17] = molecular target: Luciferin 4-monooxygenase (Photinus pyralis) (UniProt P08659); test: firefly luciferase enzyme inhibitors, primary screen, biochemical, luminescence, purified enzyme, 2006 set (AID 1141); details: SteadyGlo luminescence, 30 min, higher = more signal, called active from +8 up or from −8 down;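 note: cell-free assay with purified firefly luciferase at 100 ng per well in PBS; test concentration not given here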
Luciferin 4-monooxygenase (Photinus pyralis), sequence (P08659 whole entry, looked up): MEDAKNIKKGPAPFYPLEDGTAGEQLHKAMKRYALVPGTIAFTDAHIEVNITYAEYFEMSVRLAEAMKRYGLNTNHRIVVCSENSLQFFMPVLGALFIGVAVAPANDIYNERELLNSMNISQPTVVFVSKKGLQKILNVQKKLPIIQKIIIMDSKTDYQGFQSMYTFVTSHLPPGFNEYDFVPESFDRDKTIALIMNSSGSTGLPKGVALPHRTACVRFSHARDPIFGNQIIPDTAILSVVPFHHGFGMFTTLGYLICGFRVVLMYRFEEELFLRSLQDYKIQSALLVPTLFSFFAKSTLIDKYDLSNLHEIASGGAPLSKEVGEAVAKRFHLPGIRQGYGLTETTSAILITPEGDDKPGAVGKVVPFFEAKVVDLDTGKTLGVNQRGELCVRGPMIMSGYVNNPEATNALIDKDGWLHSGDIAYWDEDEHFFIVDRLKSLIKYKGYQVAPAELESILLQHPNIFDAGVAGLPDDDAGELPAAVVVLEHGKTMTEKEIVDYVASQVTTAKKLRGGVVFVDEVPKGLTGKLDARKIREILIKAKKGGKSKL

Structure (SMILES)	composite z-score (Albumin (Bos taurus))	composite Z-score [1]	composite z-score [2]	composite z-score [3]	composite z-score [4]	composite z-score [5]	composite z-score [6]	composite z-score (Sam68 (KHDRBS1))	composite z-score [7]	composite z-score [8]	composite z-score [9]	composite z-score [10]	composite z-score [11]	composite z-score [12]	composite z-score [13]	composite z-score [14]	z-score [15]	composite z-score (Lefty1)	composite z-score [16]	z-score [17]
C#CCOC(=O)N[C@H](C=CCCCC)c1ccccc1	1.02	0.33 (inactive)	0.0077	0.0964	0.88	3.67	0.711	0.199	-0.0017	0.0429	1.33	0.95	0.4	0.762	-0.101	-0.204	0.59	-1.09	0.817	0.597 (inactive)
C=CCOC(=O)[C@@H]1[C@H]2C(=O)O[C@H](c3ccccc3)[C@H](c3ccccc3)N2[C@H](c2ccc(OCCOC(=O)[C@@H]3C[C@@H]4C(=O)N[C@@H](CCCCNC(C)=O)C(=O)N4[C@@H]3c3ccc(O)cc3)cc2)[C@@]12C(=O)Nc1ccc(I)cc12	-0.427	1.48 (inactive)	0.844	-0.0458	0.5	1.86	0.705	1.29	0.986	1.15	1.73	1.21	0.478	0.207	1.41	1.62	-1.37	1.37	0.412	-0.576 (inactive)
COC(=O)[C@@]1(Cc2ccc(OC)cc2)[C@H]2c3cc(C(=O)N(C)C)n(CCF)c3C[C@H]2CN1C(=O)c1ccccc1	1.01	1.22 (inactive)	0.292	-0.0015	0.793	2.96	0.721	1.32	-0.499	1.21	1.9	1.25	0.842	1.01	0.887	0.127	0.486	-0.698	1.32	0.948 (inactive)
C=C(C)[C@@H]1CC=C(C(O)C2C=CC3C(=O)N(C4CCCCC4)C(=O)C3N2Nc2ccc(OC)cc2)CC1 (stereo not given in full)	0.902	0.494 (inactive)	0.323	-0.141	0.59	2.54	0.273	1.29	0.0811	1.09	0.736	1.21	0.589	1	1.17	0.723	0.677	0.606	0.46	-0.392 (inactive)
C/C=C/[C@@H](CCn1cc([C@H](O)c2ccccc2)nn1)[Si](C)(C)c1ccc(OC)cc1	-0.91	2.17 (inactive)	-0.367	-0.195	-0.105	1.15	0.614	-0.123	0.0697	-0.333	0.0974	-0.253	0.0213	-0.267	-0.673	-0.62	0.947	-0.337	0.418	0.273 (inactive)
COC(=O)[C@@]1(Cc2ccccc2N=[N+]=[N-])N=C(c2ccc(OCCCO)cc2)O[C@H]1c1ccccc1	0.371	0.17 (inactive)	-0.0377	-0.0563	0.593	1.28	0.156	1.16	-0.608	1.11	2.23	1.13	0.771	0.422	0.465	0.19	-1.26	0.138	0.0657	-2.7 (inactive)
CC(C)(C)OC(=O)CC[C@]1(C(=O)N2CCCCC2)N=C(c2ccc(OCCCO)cc2)O[C@H]1c1ccccc1CN=[N+]=[N-]	0.982	-0.43 (inactive)	0.516	0.381	0.801	2.74	0.762	1.3	0.388	1.2	3.05	1.21	0.72	0.978	1.4	1.42	2.94	0.675	1.09	-3.56 (inactive)
O=C1N(Cc2ccccc2)c2ccccc2[C@H]2OC(c3ccc(OCCCO)cc3)=N[C@@]12CCS(=O)(=O)c1ccccc1	0.273	-0.313 (inactive)	0.0538	-0.112	0.692	2.83	0.948	1.29	0.376	0.54	1.68	1.25	1.06	0.984	1.2	1.36	-1.26	0.689	0.726	-0.202 (inactive)
O=C1CSC(c2cccc([N+](=O)[O-])c2)N1c1ccccc1 (stereo not given)	0.0623	0.0045 (inactive)	-0.0647	-0.172	0.153	0.523	0.537	0.557	0.286	0.612	0.317	0.494	-0.0119	0.667	0.244	0.481	0.774	0.257	-0.0002	0.174 (inactive)
CC(C)(C)OC(=O)CC[C@@]1(C(=O)N2CCCCC2)N=C(c2ccc(OCCCO)cc2)O[C@@H]1c1ccccc1CN=[N+]=[N-]	1.03	0.18 (inactive)	0.359	0.13	0.597	2.99	0.639	1.29	-0.813	1.18	3.24	1.21	1.26	1.03	1.04	0.0627	1.58	0.0215	1.35	-0.931 (inactive)
COc1ccc(C(=O)Nc2ccc3c(c2)[C@]2(O[C@@H](CCO)[C@H]([Si](C)(C)c4ccc(OC)cc4)[C@H]2C)C(=O)N3Cc2ccccc2)cc1	-0.58	0.131 (inactive)	-0.242	-0.135	0.0277	-0.0175	-0.352	1.01	0.845	0.908	-0.155	0.809	0.411	0.491	1.39	0.827	0.168	1.26	0.161	-0.777 (inactive)
